The full list was thinned out, with hits kept by preference.
Tg IFNy HTS: blocks Toxoplasma gondii growth in the presence of IFN-gamma; Toxoplasma gondii growth in IFN-gamma-treated host cells; active compounds read low; activity change, negative = inhibition, % (concentration not given with the values); 69,000 compounds, 3.8% hits; AID 1259416; in the data active = activity change below about -70%, passing the limit was not always enough;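 note: host cells are HeLa cells infected with Toxoplasma gondii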
* marks the source's active call; other numbers are inactive results; ! = not active in a repeat.

SMILES	Tg IFNy HTS
COC(=O)CCC(C)[C@H]1CCC2C3C(C[C@H](O)[C@@]21C)[C@@]1(C)CC[C@@H](O)CC1C[C@H]3O (stereo partly drawn)	-67
CC1N(Cc2cccnc2)C(=O)COC12CCN(Cc1cnn(C)c1)CC2 (stereo not drawn)	4
COc1cccc(NC(=O)N2CCCCC2CCN2CCCC2=O)c1 (stereo not drawn)	2
O=C(CCC1CCCN(C(=O)Cn2nc3ccccc3n2)C1)NCc1ccc(F)c(F)c1 (stereo not drawn)	-1
Cc1cc(=O)[nH]c(C)c1NS(=O)(=O)NCc1ccccc1	1
Cc1cnc(N2CCc3onc(C(=O)NC(C)C)c3C2)nc1	-3
CC(=O)NC[C@H]1CN(c2ccc(-c3ccc(CNCc4cn[nH]n4)cc3)c(F)c2)C(=O)O1	-53
CN1C(=O)c2cc(NC(=O)NCc3ccccc3)ccc2OC[C@H]2O[C@H](CC(=O)NCC3CCCCC3)CC[C@H]21	-47
O=C(Nc1cccc(F)c1)N1CC(C(=O)N2CCOCC2)C2(CCOCC2)C1 (stereo not drawn)	-6
Cc1nc(-c2ccc(F)cc2)sc1CCNC(=O)c1ccc(C(F)(F)F)cc1	-41
COc1cccc(CNc2nc(-c3nnc(-c4cccc(C)c4)o3)nc3ccccc23)c1	-92*
CO[C@H]1CC(O[C@@H]2/C(C)=C/C[C@@H]3C[C@@H](C[C@]4(CC[C@H](C)[C@@H](C5CCCCC5)O4)O3)OC(=O)[C@@H]3C=C(C)/C(=N/O)[C@H]4OC/C(=C\C=C\[C@@H]2C)[C@]43O)O[C@@H](C)C1O (stereo partly drawn)	-80*
CC(=O)NCCc1csc(C2CCCN(C(=O)c3ccccc3)C2)n1 (stereo not drawn)	62
CN1CCN(c2cc(C(F)(F)F)ccn2)CC1C(=O)O (stereo not drawn)	-4
CCCNC(=O)c1cc(-c2cnc(NCc3ccccc3)nc2)cn1C	-82*
COc1cc2c(cc1CN1CCCC1c1ccccn1)OCCCO2 (stereo not drawn)	-43
COc1ccc2cc([C@H](C)C(=O)Nc3cnc4n3CCCC4)ccc2c1	-23
O=C(O)CN1Cc2[nH]nc(COc3ccccn3)c2C1	106
CCn1cc2c(n1)C(COC)CN(Cc1ccoc1)C2 (stereo not drawn)	-21
Cn1c2ccccc2c2c1cc(C(=O)N1CCCCC1)n2-c1ncccn1	6
CN(C)S(=O)(=O)N1C[C@@H]2COC[C@]2(COCC2CCOCC2)C1	-1
CCn1nc(C)c(C(=O)N2CCCC(c3nn(C)c(=O)n3CC)C2)c1C (stereo not drawn)	-2
COc1ccc(NC(=O)C(=O)NCCc2csc(-c3ccc(F)cc3)n2)cc1OC	52
COc1ccccc1C(=O)Nc1cccc(-n2cnnc2)c1	-8
COC(=O)c1cc2n(n1)CCCN(C(=O)c1ccc3c(c1)OCCO3)C2	12
SMILES	Tg IFNy HTS
Cc1nc(-n2cnnc2)ccc1-c1ccnc2c1ccn2C	-97*
O=C(c1n[nH]c2c1CCCCCC2)N1CCCN(c2ccccn2)CC1	10
COc1ccc(-c2nc3c(s2)CN(S(=O)(=O)c2ccc(CC(C)C)cc2)CC3)cc1	11
O=S(=O)(NCCN1CCOCC1)c1cccc(C(F)(F)F)c1	-6
CCO[C@@H]1CCN(S(=O)(=O)N(C)C)[C@@H]2CCO[C@H]21	-82*
Cc1ccc(NC(=O)CN2C(=O)CCc3cc(S(=O)(=O)N4CCC(C)CC4)ccc32)cc1F	-47
CN1CC2(CCCN(C(=O)C3(c4ccc(Cl)cc4)CCC3)C2)OC1=O (stereo not drawn)	-16
Cc1nc(-c2ccccc2)sc1CCNC(=O)C(=O)Nc1ccc2c(c1)OCO2	-93*
O=C(N(Cc1nc2ccccc2c(=O)[nH]1)Cc1cccs1)C12CC3CC(CC(C3)C1)C2	-41
Cc1ccccc1-c1nc(CN2CCN(C(=O)NCCc3ccccc3)CC2)c(C)o1	1
Cc1ccc(-c2nc3ccccc3[nH]2)cc1	-14
CC1CCCN(C(=O)c2nc(-c3ccc(Cl)cc3)n3c2CCCCC3)C1 (stereo not drawn)	-97*
Cc1noc([C@@H]2C[C@@H]3OCC[C@@H]3N(Cc3sccc3C)C2)n1	62
CC(=O)N1C(Cn2cccn2)CC2CN(C(=O)c3ccco3)CCC21 (stereo not drawn)	3
Cc1nc(-c2ccc(Cl)cc2)sc1CCNC(=O)C(=O)Nc1ccc2c(c1)OCO2	-90*
OC1(C(F)(F)F)CC(c2cccs2)=NO1 (stereo not drawn)	-61
COc1cccc(-n2c(=O)c(C(=O)NC3CCCCCC3)c(O)c3cccnc32)c1	-113*
CC(C)CCN1C2(CCN(C(=O)c3ccno3)C2)c2ccccc2S1(=O)=O (stereo not drawn)	10
COc1ccc(-c2nn3c(Cn4nnc5ccccc54)nnc3s2)cc1	7
COc1ccc(CCC(=O)Nc2nnc(C3CCCO3)s2)cc1OC (stereo not drawn)	-36
CCOc1ccc(C(=O)N2CCn3nc(C(=O)N4CCOCC4)cc3C2)o1	-2
Cc1csc(CN2C[C@H]3COC[C@@]3(CNC(=O)c3ccco3)C2)n1	-41
COc1cccc(-c2cc(C(=O)NC3=NS(=O)(=O)c4ccccc43)on2)c1	9
O=c1oc2ccc3ccccc3c2cc1-c1csc(-c2ccccc2)n1	23
Cc1noc2nc3c(c(C(=O)N4CCOC(C(F)(F)F)C4)c12)CCC3 (stereo not drawn)	4
SMILES	Tg IFNy HTS
COc1cccc2c(=O)c(C/C=C(/C)Cl)c(C)[nH]c12	-81*
CCCc1cnc(-c2ccc(C)c3ncccc23)nc1	5
CC1(C)C(=O)C=C[C@@]2(C)C1C=C[C@]1(C)C2CC[C@@]2(C)[C@H](c3ccoc3)OC(=O)[C@H]3O[C@]321 (stereo partly drawn)	-86*
COc1ccccc1-n1c(=O)n(Cc2nc(-c3cccc(Cl)c3)oc2C)c(=O)c2cccnc21	6
CCOC(=O)c1sc(-c2cnccn2)nc1C	11
CNCc1cc(-c2ccc(F)cc2Cl)ccc1OC	-47
Cc1ccc(CC(=O)NC2CCC3(CCC(=O)N3)CC2)cc1 (stereo not drawn)	37
COc1ccc(-n2cnc3nc[nH]c(=O)c32)cc1	7
O=C(NOCCO)c1cc(CN2OCCCC2=O)c(F)c(F)c1Nc1ccc(I)cc1F	9
COc1ccc2cc1Oc1ccc(cc1)C[C@H]1c3cc(c(OC)cc3CCN1C)Oc1c(OC)c(OC)cc3c1[C@H](C2)N(C)CC3	-71*!
CCOc1ccc(-c2ccccc2NC(=O)C2CC2)cc1	23
COc1ccc(S(=O)(=O)CCNS(=O)(=O)c2c(C)n[nH]c2C)cc1	-23
CCOc1ccc2[nH]c(=O)c(CN3CCCCC3c3nc(C)no3)cc2c1 (stereo not drawn)	2
CCCCN(C(=O)c1cc2cccnc2n(Cc2ccccc2)c1=O)c1ccccc1	1
CC(Cn1cccn1)C(=O)N1CCC(Cc2cccc(C(=O)O)c2)CC1 (stereo not drawn)	23
Cc1nc(CN2CC3(CCN(C(=O)c4cccn4C)C3)CC2=O)cs1 (stereo not drawn)	-23
COCCCNC(=O)Cn1ncc2c(N3CCOCC3)ncnc21	-32
Fc1ccc(CC2CCN(CC3CCOC3)CC2)cc1 (stereo not drawn)	-13
Cc1onc(-c2c(Cl)cccc2Cl)c1-c1nc2cccc(F)c2c(=O)o1	-35
Cc1cccc(C(=O)Nc2ccc(-c3nc(Cn4nc(C)c(C)c4C)c(C)o3)cc2)c1	-91*
O=C(NCCc1csc(-c2ccc(Cl)cc2)n1)C(=O)Nc1ccccc1F	-52
Cc1cccc(C(=O)N2CCc3c([nH]c4ccccc34)C2c2cccnc2)c1 (stereo not drawn)	-109*
Cc1cccc(N2C(=O)c3cccc4c(N5CCNCC5)ccc(c34)C2=O)c1	0
Cc1nc(=O)[nH]c(C)c1CCC(=O)NC(C)C(=O)N(C)C (stereo not drawn)	5
Cc1noc(C)c1C(=O)N1CCC2(CC1)COCCN2CCN(C)C	-17
Cc1oc(-c2ccc(C(=O)NCCC3=CCCCC3)cc2)nc1CN1CCN(c2ccccc2)CC1	-50
Cc1ccc(S(=O)(=O)Nc2cc(=O)[nH]c(SCc3ccccc3Cl)n2)cc1	-2

Screening results (PubChem BioAssay)
